# Screening data from PubChem.
# HT1080 IDH1KD tx: HT-1080 IDH1 knockdown cell toxicity (counter line). 2% of 360,000 active. HT-1080 IDH1 knockdown viability, ATP luminescence, 48 h. Potency, µM (titrated, usually from 46.1 µM), inactives show at the top dose activity, negative = toxicity, most hits filed as cytotoxic;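 note: potency is the fitted concentration of half-maximal effect; 0% = DMSO wells and -100% = cell-free medium wells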
#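 Using the IDH1-knockdown HT-1080 line run in the same batch and compound series as the NT line, viability after 48 h at 37 °C was determined by CellTiter-Glo luminescence and expressed as % activity.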
# DT40 TDP1 CPT: growth inhibition of DT40 Tdp1-/-;hTDP1 cells with camptothecin (screen for TDP1 inhibitors). chicken DT40 Tdp1-/-;hTDP1 cells + 20 nM CPT, ATP luminescence, 48 h. Potency, µM (top dose mostly 46.2 µM), inactives show at the top dose activity change, negative = growth inhibition, hits mostly inhibitors. 12% of 420,000 active; note: potency is the fitted concentration of half-maximal effect; nearly all actives have a fitted effect of over 55% in size
#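 Chicken DT40 Tdp1-/- cells stably complemented with human TDP1 were seeded at 400 cells/well in medium containing 20 nM camptothecin, exposed to pin-transferred compounds, and grown at 37 °C for at least 48 hr. Viability was read as ATP luminescence.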
# TDP1 cell noCPT: qHTS for Inhibitors of human tyrosyl-DNA phosphodiesterase 1 (TDP1): qHTS in cells in absence of CPT; DT40 Tdp1-/- hTDP1 cells, no CPT, ATP luminescence, 48 h; Potency, µM (highest dose often 46.2 µM), for inactives: top-dose activity change, negative = growth inhibition, hits mostly inhibitors; 15% of 420,000 active; AID 686978, 2013; note: potency is the fitted concentration of half-maximal effect; nearly all actives have a fitted effect of over 55% in size
#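 DT40 Tdp1-/-;hTDP1 cells, no CPT (DMSO vehicle only), 400 cells/well; compounds pin-transferred; ≥48 hr, 37 °C; CellTiter-Glo 30 min RT dark, luminescence read.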
# IL1B secr inh: inflammasome signaling inhibition, IL-1 beta readout; 4.7% of 360,000 active; activity change, % at 57.5 µM; THP-1 LPS/ATP IL-1B secretion, AlphaLISA, 16 h; stronger effect = lower value; AID 743279; in the data active = activity change below about -50%; inconclusive = mostly about -30% to -49%
#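 THP-1 cells pretreated 1 hr with compounds (up to 57.5 uM final), then stimulated with LPS (250 ng/mL final) plus ATP (1.25 mM final); secreted IL-1B measured by AlphaLISA after 16 hr, decreased signal indicating inhibition.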
# HT1080-NT tox: kills 2HG-producing HT-1080-NT fibrosarcoma cells; HT-1080-NT fibrosarcoma viability, CellTiter-Glo ATP luminescence, 48 h; Potency, µM (titrated, usually from 46.1 µM), without a hit: at the top dose activity, negative = less viability, hits mostly cytotoxic; 1.6% of 360,000 active; AID 686970;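 note: NT is the 2HG producing partner of a matched IDH1 knockdown line; potency is the fitted concentration of half-maximal effect; 0% = DMSO-treated cells and -100% = media-only wells without cells; nearly all actives have a fitted effect of over 55% in size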
#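 Luminescent CellTiter-Glo readout after 48 hours of compound exposure at 37 degrees C defined viability of HT-1080-NT cells. Activity was normalized to DMSO wells and cell-free media wells; concentration-response curves were fitted and assigned curve classes.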
# Numbers without * were called inactive; ? = inconclusive; . = no result shown; [ ] = remark or other dose. Compounds with a hit are over-represented: about 19% of the library has one in this group of screens. Unless noted, calls come from the whole dose curve; as a rule, active = well fitted curve in the direction sought with a large enough effect; inconclusive = small, poorly fitted or top-dose-only effect, or another doubt; inactive = no such curve, though single readings can be large; an effect the other way counts as inactive or inconclusive. Unless noted, % is set by controls: 0 for no effect and ±100 for the full control effect.
SMILES,HT1080 IDH1KD tx,DT40 TDP1 CPT,TDP1 cell noCPT,IL1B secr inh,HT1080-NT tox
Cc1cccc(C)c1NC(=O)CN(C)CC(=O)N1CC(=O)Nc2ccccc21,3.4%,10.5%,-3.9%,29.5,-0.8%
Cc1ccc(S(=O)(=O)NCCOc2nc(N(C)C)nc(N(C)C)n2)cc1,-0.7%,?,?,91.6,-0.4%
Cc1ccc(C)c(N2CCN(C(=O)c3cc4c(=O)n(Cc5ccco5)ccc4nc3C)CC2)c1,.,?,16.4µM*,.,.
O=C(CCC1CCCC1)NCCCNC(=O)CCC1CCCC1,4.3%,1.0%,-2.0%,8.2,0.0%
COc1cccc(C(C(=O)NCc2ccccc2)N2CCN(c3cccc(C)c3C)CC2)c1OC (stereo unspecified),?,18.4µM*,18.4µM*,?,?
CSc1ccc(/C=C(/NC(=O)c2ccc(C)cc2)C(=O)Nc2cccc(C)c2)cc1,0.2%,7.31µM*,7.31µM*,36.9,0.8%
CC(C)(C)NC(=O)c1ccc(Sc2ccccc2)c([N+](=O)[O-])c1,-9.2%,?,8.2µM*,4.9,-19.1%
COc1ccc(OC)c(CN2CCCC(c3nc(-c4ccncc4)ncc3-c3ccccc3C)C2)c1 (stereo unspecified),.,-1.0%,-1.1%,.,.
CCCn1c(SCC(=O)Nc2ccccc2CC)nnc1C(C)C,?,20.6µM*,18.4µM*,21.8,2.1%
CCc1ccc2c(c1)c(=O)c(S(=O)(=O)c1ccc(F)cc1)cn2CC(=O)Nc1ccc(C)cc1C,.,?,6.51µM*,.,.
CC(NC(=O)C12CC3CC(C1)CC(n1cncn1)(C3)C2)C12CC3CC(CC(C3)C1)C2 (stereo unspecified),-21.1%,10.3µM*,8.2µM*,14.0,-14.4%
CCc1ccc(NCc2cc3cc4c(cc3n(CC(=O)Nc3ccc(OC)cc3)c2=O)OCO4)cc1,.,?,4.61µM*,.,.
CCC(=O)N1CCN(c2ccc(Cl)cc2NC(=S)NC(=O)c2ccco2)CC1,-2.7%,?,?,0.7,5.1%
C=CCN1C(=O)C(O)(CC(=O)c2ccccc2)c2ccccc21 (stereo unspecified),11.1%[9.24 µM],?,18.4µM*,0.0,14.0%
Cc1[nH]n(C(N)=S)c(=O)c1N=Nc1cc(-c2ccc(Br)cc2)[nH]n1,-14.6%,3.26µM*,2.91µM*,5.9,5.6%
Cc1cnccc1CN(C)Cc1cn(C)nc1-c1cccc(Cl)c1,-8.8%,?,?,0.0,-7.5%
COCc1cc(CN2CCN(Cc3ccsc3)C(CCO)C2)ccc1OC (stereo unspecified),0.3%,5.6%,-0.6%,23.0,13.0%
O=C(c1ccc(Cl)c(S(=O)(=O)N2CCOCC2)c1)N(Cc1ccco1)Cc1cccs1,10.3%,?,?,-3.1,5.9%
COc1ccc(C(=O)N2CCN(c3ccc([N+](=O)[O-])c(NCCc4ccc(OC)c(OC)c4)c3)CC2)cc1,?,4.11µM*,2.59µM*,?,1.16µM*
CCS(=O)(=O)c1nc(S(=O)(=O)c2ccc(C)cc2)c(NCCCn2ccnc2)s1,9.5%,-0.2%,15.9%,-14.2,7.4%
CCOC(=O)N1CCC(=NNS(=O)(=O)c2cccc([N+](=O)[O-])c2)CC1,-4.3%,-19.1%,-11.2%,11.0,3.0%
CCN(CC)CCNC(=O)C1CCN(c2nn3cc(-c4ccc(F)cc4)nc3s2)CC1,.,5.17µM*,3.26µM*,.,.
CCC(C)[C@H](NC(=O)N1CCC(C)CC1)C(=O)OC (stereo partly specified),22.6%,11.8%,-13.5%,.,22.4%
COc1cccc(C(=O)Oc2ccccc2/C=C\C(=O)c2cc3ccccc3o2)c1,20.6µM*,6.51µM*,4.61µM*,-94.7*,18.4µM*
